Test results from PubChem BioAssay (Tox21).
“And” between values parts separate entries of the source, which are not always exact repeats. Equal entries are not always repeated. Results filed as inconclusive are left out. Entries that show only a call come without a potency. Some compounds were tested as several samples or in several runs, with calls that do not always agree. The source made the active and inactive calls. Unless noted, calls follow the shape of the dose curve; as a rule, active = well fitted curve in the direction sought with a large enough effect in the repeat runs; inconclusive = weak or mixed curves; inactive = no such curve, though single readings can be large; an effect the other way counts as inactive or inconclusive.

Columns and labels:
[1] = qHTS assay to identify small molecule agonists of the hypoxia (HIF-1) signaling pathway (AID 1224846; active = well fitted activation curve with a large enough effect in the signal ratio in the repeat runs, not every such curve was filed as active; the % refers to the signal ratio)
How it was run: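 Hypoxia-pathway activation was scored as increased beta-lactamase from an HRE-controlled reporter in ME-180 cells; plated at 2,000 cells per well with 0.5% dialyzed FBS, they were exposed 17 hrs to compounds and then given CCF4-AM.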

[2] = qHTS assay to identify small molecule agonists of H2AX - cell viability counter screen (AID 1224847; calls by dose curve; also: nearly all actives have a fitted effect of over 30% in size; also: potency is read from the fitted curve at half-maximal effect)
How it was run: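 We seed wild-type CHO-K1 cells overnight, treat them for 3 hr at 37C with compounds in 15-concentration series, and quantify remaining viability by CellTiter-Glo luminescence.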

[3] = qHTS RealTime-Glo MT Cell Viability Assay in HepG2 cells - 40 hour (AID 1224870); also: nearly all actives have a fitted effect of over 50% in size; also: potency is read from the fitted curve at half-maximal effect
How it was run: (§1)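 Real-time viability: cells seeded at 600 per well together with NanoLuc and cell-permeant prosubstrate, compounds added after 5 h incubation. Luminescence tracked at 0, 8, 16, 24, 32 and 40 h of exposure.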

[4] = qHTS RealTime-Glo MT Cell Viability Assay in HepG2 cells - 8 hour (AID 1224873); also: nearly all actives have a fitted effect of over 55% in size; also: potency is read from the fitted curve at half-maximal effect
How it was run: as §1

[5] = A CellTox Green Cytotoxicity Assay to monitor cytotoxicity in HepG2 cells - 16 hour (AID 1224876); also: nearly all actives have a fitted effect of over 45% in size; also: potency is read from the fitted curve at half-maximal effect
How it was run: (§2)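 Nonlytic assay: viable cells exclude the dye, so fluorescence scales with cell death. HepG2 at 600 cells/well, compounds added after 5 h, signal read across 40 h.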

[6] = qHTS RealTime-Glo MT Cell Viability Assay in HepG2 cells - 32 hour (AID 1224877); also: nearly all actives have a fitted effect of over 55% in size; also: potency is read from the fitted curve at half-maximal effect
How it was run: (§3)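 Luminescence read-out: viable HepG2 cells reduce a prosubstrate to a NanoLuc substrate, giving a signal proportional to live cell number. Reads taken at 0, 8, 16, 24, 32 and 40 h of compound exposure at 37 C.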

[7] = A CellTox Green Cytotoxicity Assay to monitor cytotoxicity in HepG2 cells - 24 hour (AID 1224878); also: nearly all actives have a fitted effect of over 45% in size; also: potency is read from the fitted curve at half-maximal effect
How it was run: as §2

[8] = A CellTox Green Cytotoxicity Assay to monitor cytotoxicity in HepG2 cells - 40 hour (AID 1224879); also: nearly all actives have a fitted effect of over 40% in size; also: potency is read from the fitted curve at half-maximal effect
How it was run: as §2

[9] = A CellTox Green Cytotoxicity Assay to monitor cytotoxicity in HepG2 cells - 0 hour (AID 1224882); also: nearly all actives have a fitted effect of over 35% in size
How it was run: as §2

[10] = qHTS assay to identify small molecule antagonists of the estrogen related receptor (ERR) signaling pathway from Tox21 library (AID 1224848); also: potency is read from the fitted curve at half-maximal effect; nearly all actives have a fitted effect of over 50% in size
How it was run: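 Antagonist-mode screen of the Tox21 10K library in an NTP-provided ERR reporter cell line; 18 h compound exposure at 37 C, luminescence measured with ONE-Glo.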

[11] = qHTS assay to identify small molecule agonists of the estrogen related receptor (ERR) signaling pathway from Tox21 library (AID 1224849; calls by dose curve; also: nearly all actives have a fitted effect of over 15% in size); details: ERR reporter cell line, ONE-Glo luciferase, 18 h
How it was run: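 Six hours post-seeding at 37 C/5% CO2, ERR cells receive DMSO-solubilised compounds; after 18 h at 37 C, ONE-Glo reagent is applied and luminescence recorded.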

[12] = qHTS RealTime-Glo MT Cell Viability Assay in HepG2 cells - 24 hour (AID 1224867); also: nearly all actives have a fitted effect of over 50% in size; also: potency is read from the fitted curve at half-maximal effect
How it was run: as §3

[13] = qHTS RealTime-Glo MT Cell Viability Assay in HEK293 cells - 32 hour (AID 1224868); also: potency is read from the fitted curve at half-maximal effect; nearly all actives have a fitted effect of over 50% in size
How it was run: (§4)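 Nonlytic real-time viability readout: viable cells convert prosubstrate to NanoLuc substrate, giving luminescence proportional to live cell number. HEK293, 600 cells/well, compound added after 5 h, continuous culture at 37 C.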

[14] = A CellTox Green Cytotoxicity Assay to monitor cytotoxicity in HEK293 cells - 0 hour (AID 1224869); also: nearly all actives have a fitted effect of over 50% in size
How it was run: (§5)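 Seeding of HEK293 cells together with cytotoxicity dye preceded a 5 h incubation at 37 C/5% CO2. Test compounds in DMSO were then added and fluorescence monitored across 40 h.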

[15] = A CellTox Green Cytotoxicity Assay to monitor cytotoxicity in HEK293 cells - 40 hour (AID 1224871); also: nearly all actives have a fitted effect of over 45% in size; also: potency is read from the fitted curve at half-maximal effect
How it was run: as §5

[16] = qHTS RealTime-Glo MT Cell Viability Assay in HEK293 cells - 16 hour (AID 1224872)
How it was run: as §4

[17] = qHTS RealTime-Glo MT Cell Viability Assay in HEK293 cells - 40 hour (AID 1224874); details: RealTime-Glo luminescence; max response: stronger effect = lower value; also: nearly all actives have a fitted effect of over 50% in size; also: potency is read from the fitted curve at half-maximal effect
How it was run: (§6)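 Tox21 screen in HEK293 using RealTime-Glo MT chemistry, with cells and reagent co-dispensed. Luminescence proportional to viable cell number was captured at intervals during 40 h compound exposure at 37 C.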

[18] = qHTS RealTime-Glo MT Cell Viability Assay in HEK293 cells - 0 hour (AID 1224880); also: top concentration of the series differs between compounds; nearly all actives have a fitted effect of over 45% in size
How it was run: as §6

[19] = A CellTox Green Cytotoxicity Assay to monitor cytotoxicity in HEK293 cells - 32 hour (AID 1224881); also: nearly all actives have a fitted effect of over 40% in size; also: potency is read from the fitted curve at half-maximal effect
How it was run: as §5

[20] = A CellTox Green Cytotoxicity Assay to monitor cytotoxicity in HEK293 cells - 24 hour (AID 1224875); also: nearly all actives have a fitted effect of over 45% in size; also: potency is read from the fitted curve at half-maximal effect
How it was run: as §5

[21] = at 92.4 µM (top of the series) unless noted

CC(Cl)CN(C)C (centres undefined)
outcome [1]: inactive
Potency [2]: inactive
Potency [3]: inactive
Potency [4]: inactive
Potency [5]: inactive
Potency [6]: inactive
Potency [7]: inactive
Potency [8]: inactive
Potency [9]: inactive

Clc1ccc(C(c2ccc(Cl)cc2)C(Cl)(Cl)Cl)cc1
Potency [2]: 101 µM (active) and 89.8 µM (active)
Potency [10]: 54.9 µM (active) and 61.1 µM (active)
activity change, positive = activation ([11]; at 42.5 µM (top of the series)): -17.1% (inactive)
activity change, positive = activation ([11]; at 92.4 µM (top of the series)): -47.6% (inactive) and -41.9% (inactive)
Potency [12]: inactive
Potency [13]: 39.2 µM (active)
Potency [14]: inactive
Potency [3]: inactive
Potency [15]: 55.3 µM (active) and inactive
Potency [16]: 39.2 µM (active)
Potency [4]: inactive
Potency [17]: 39.2 µM (active)
Potency [5]: inactive
Potency [6]: inactive
Potency [7]: inactive
Potency [8]: inactive and 54.9 µM (active)
Potency [18]: inactive
Potency [19]: 55.3 µM (active) and inactive
Potency [9]: inactive

CC(C)CCCCCCCOP(=O)(Oc1ccccc1)Oc1ccccc1
outcome [1]: inactive
activity change, positive = activation [11, 21]: -16.8% (inactive)
Potency [12]: inactive
Potency [14]: inactive
Potency [3]: inactive
Potency [15]: inactive
Potency [4]: inactive
max response [17]: -33.6% (inactive)
Potency [20]: inactive
Potency [5]: inactive
Potency [6]: inactive
Potency [7]: inactive
Potency [8]: inactive
Potency [18]: inactive
Potency [19]: inactive
Potency [9]: inactive

CC(C)C1CCC(Cc2ccc(Cl)cc2)C1(O)Cn1cncn1 (centres undefined)
Potency [2]: 88.9 µM (active)
Potency [10]: 27 µM (active)
activity change, positive = activation [11, 21]: -68.5% (inactive)
Potency [12]: 43.2 µM (active)
Potency [13]: 12.2 µM (active)
Potency [14]: inactive
Potency [3]: 48.5 µM (active)
Potency [15]: 24.3 µM (active)
Potency [16]: 12.2 µM (active)
Potency [4]: 24.3 µM (active)
Potency [20]: 24.3 µM (active)
Potency [5]: 48.5 µM (active)
Potency [6]: 48.5 µM (active)
Potency [7]: 43.2 µM (active)
Potency [8]: 43.2 µM (active)
Potency [18]: inactive
Potency [19]: 34.3 µM (active)
Potency [9]: inactive

Oc1ccc(C(c2ccc(O)cc2)(C(F)(F)F)C(F)(F)F)cc1
Potency [2]: 113 µM (active)
Potency [10]: 54.2 µM (active) and 61.1 µM (active)
activity change, positive = activation [11, 21]: -65.7% (inactive) and -36.3% (inactive)
Potency [12]: inactive
Potency [13]: 43.4 µM (active)
Potency [14]: inactive
Potency [3]: inactive
Potency [15]: 43.4 µM (active) and inactive
Potency [4]: inactive
Potency [17]: 38.7 µM (active)
Potency [5]: 54.9 µM (active)
Potency [6]: inactive
Potency [7]: 54.7 µM (active) and 24.5 µM (active)
Potency [8]: 54.7 µM (active) and 54.9 µM (active)
Potency [18]: inactive
Potency [19]: 43.4 µM (active) and inactive
Potency [9]: inactive
